Structures are written as SMILES. In all, about 650,000 compounds went through this assay and about 6,800 (1%) were called active. This is one part of a sample in which actives are shown more often than they occur. Unmarked numbers belong to inactive results. Rule as the data show it: active = activation above about 4.9%; inactive = the rest.

The assay deals with G-protein coupled receptor 151 (Homo sapiens) (UniProt Q8TDV0). As to the kind of experiment: activates the human receptor GPR151, primary screen, cell-based, PathHunter beta-arrestin, luminescence (AID 1508602).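 Also: 0% = median of compound wells and 100% = cells with positive control.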 Particulars: PathHunter beta-arrestin GPR151 cells, at 11.2 µM, stronger effect = higher value.
G-protein coupled receptor 151 (Homo sapiens), sequence (Q8TDV0 whole entry, looked up): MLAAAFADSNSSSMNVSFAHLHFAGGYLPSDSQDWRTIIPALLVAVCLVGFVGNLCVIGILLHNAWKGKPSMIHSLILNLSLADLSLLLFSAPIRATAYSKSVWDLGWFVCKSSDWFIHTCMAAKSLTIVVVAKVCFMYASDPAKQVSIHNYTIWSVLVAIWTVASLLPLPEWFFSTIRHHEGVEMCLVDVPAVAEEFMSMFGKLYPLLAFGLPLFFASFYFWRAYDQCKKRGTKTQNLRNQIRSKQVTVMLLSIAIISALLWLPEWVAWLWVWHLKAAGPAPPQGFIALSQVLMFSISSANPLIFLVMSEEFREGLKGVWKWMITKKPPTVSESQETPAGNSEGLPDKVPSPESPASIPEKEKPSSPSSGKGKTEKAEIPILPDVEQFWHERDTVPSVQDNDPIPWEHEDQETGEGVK
As to `CS(=O)(=O)N(CC(=O)Nc1ccc(F)cc1F)c1cccc([N+](=O)[O-])c1`, the activation was -0.142%.

Regarding `CCN1CCN(c2cc(Nc3cccc(OC)c3)c3c4c(onc24)-c2ccccc2C3=O)CC1`, the activation was -1.99%. With `O=C(c1ccc(N2CCC(NCc3cccc(F)c3F)CC2)cc1)N1CCCC(CO)C1` (stereo not drawn) the figure was 0.257%. With `COc1cn2c(cc1=O)C(=O)N(CCNC(=O)c1cccc(F)c1)CC2` the figure was 0.552%. With `COc1ccc(C2(C)NC(=O)N(CC(=O)Nc3ccc4ccccc4c3)C2=O)cc1` (stereo not drawn) the figure was 5.16% (active); with `COc1ccccc1-c1cc(N)n(S(=O)(=O)c2ccccc2)n1`, -0.0893%. Turning to `CCCC1=C(C(=O)OCC)C(c2ccc(O)c(OC)c2)C(C#N)=C(N)O1` (stereo not drawn), the activation was 2.22%. As for `COc1ccc(CNC(=O)CSc2nnnn2C2CCCCC2)cc1`, the figure is -1.28%; as for `CC(/C=N\NC(=O)CSc1nc(C)cc(C)n1)=C\c1ccccc1`, 9.38% (active).

In the case of `CN1CCN(CC(O)COCc2ccc3c(c2)OCO3)CC1` (stereo not drawn), the activation is 10.1% (active). For `CCOC(=O)c1cc2cc(-c3c(C)oc4cc(OC(C)=O)ccc4c3=O)ccc2o1`, the activation was 6.66% (active). As for `CC(=O)C1=C(c2ccc(C(C)(C)C)cc2)N(C(C)=O)n2cnnc2S1`, the figure is 0.857%. With `O=C(Cn1c(=O)n(Cc2ccc(F)cc2)c(=O)c2cccnc21)Nc1ccccc1F` the figure was 0.571%. With `O=C(c1cn[nH]c1-c1ccc([N+](=O)[O-])cc1)N1CCOCC1`, the activation was -0.121%. As for `O=C(Cn1c(NCCCO)nc2ccccc21)c1ccccc1`, the figure is -1.59%.

Take `O=C1CC(N2CCN(Cc3ccccc3)CC2)C(=O)N1c1ccccc1F` (stereo not drawn): the activation is -0.408%.

With `CCCNC(=O)N1CCC2(CC1)OCc1ccccc1O2`, the activation is -0.163%. With `CC1CCC(NS(=O)(=O)c2ccc3c(c2)oc(=O)n3C)CC1` (stereo not drawn) the figure was 0.208%. Turning to `Cc1ccc(/C(O)=C2\C(=O)C(=O)N(c3nnc(C)s3)C2c2cccc(Oc3ccccc3)c2)cc1` (stereo not drawn), the activation is 2.53%. As for `CC1Cc2ccccc2N1S(=O)(=O)c1nnc(NC(=O)c2ccc(F)cc2)s1` (stereo not drawn), the figure is -0.611%. With `Cc1ccc(NC(=O)CCn2c(=O)oc3ccccc32)cc1Cl` the figure was 10.6% (active). As for `COc1ccccc1Nc1nc(-c2ccc(Br)cc2)cs1`, the figure is -0.402%; as for `Cc1c(C(=O)Nc2ccc(F)cc2Cl)sc2ncn(CC(=O)N3CCOCC3)c(=O)c12`, -1.55%; as for `CCOC(=O)C1=C(C)N(Cc2ccco2)C(=O)C1(NC(=O)c1ccccc1)C(F)(F)F` (stereo not drawn), 0.126%.

Take `COc1cccc(NC(=O)CSc2nnc(-c3ccc(NS(C)(=O)=O)cc3)o2)c1`: the activation is 0.627%. As for `CC(NC(=O)Cc1ccc(-c2ccccc2)cc1)c1nc(-c2cccnc2)n[nH]1` (stereo not drawn), the figure is -0.113%; as for `COc1cccc2c1OCC(CN1CCN(C3CCCCC3)C(CCO)C1)=C2` (stereo not drawn), 2.61%. With `Cn1nc2c(nc1=O)[nH]c1ccccc12` the figure was -0.513%; with `Cc1ccc(N2C(=O)C3ON(c4ccc(Cl)cc4)C(c4ccco4)C3C2=O)cc1` (stereo not drawn), -1.12%. With `CN(CC(COc1cccc2ccccc12)OC(=O)c1ccc(Cl)cc1Cl)C1=NS(=O)(=O)c2ccccc21` (stereo not drawn) the figure was 0.501%; with `CC(C)n1c(Nc2ccc3ncccc3c2)nc2c(NC3CC3)ncnc21`, 7.49% (active).

For the compound `CCn1c(SCC(=O)O)nc2sc3c(c2c1=O)CC(C)(C)OC3`, the activation was -0.501%. As for `Cc1ccccc1-n1nc2c(c1NC(=O)C1CC1)CSC2`, the figure is 1.82%; as for `O=C(Cc1coc2ccc3ccccc3c12)NCc1cccnc1`, 1.97%; as for `Cc1cnc(CNC(=O)c2ccc3cncc(-c4cc5ccccc5o4)c3n2)cn1`, -1.58%. With `CCOc1ccc(C(=O)Nc2ccc3c4c(cccc24)CC3)cc1` the figure was 0.563%; with `O=C(O)C1CCC(CNc2nc(=S)[nH]c3ccccc23)CC1` (stereo not drawn), -0.367%. As for `O=C(/C=C/c1ccccc1)c1ccccc1O`, the figure is 5.61% (active).

As to `Cc1ccc(OCCN2CCNCC2)cc1C`, the activation is -1.28%. As for `CC(C)C(=O)NC(C)c1nnc2n1CCN(Cc1cccc3ncccc13)CC2` (stereo not drawn), the figure is 0.68%; as for `O=C(Nc1ccc(F)c(Cl)c1)/C(=C/c1cccc([N+](=O)[O-])c1)NC(=O)c1cccs1`, 0.762%; as for `Cc1ccc(N=Cc2c(NCc3ccco3)nc3c(C)cccn3c2=O)cc1`, -0.949%.

Turning to `CCOC(=O)Cc1coc(NC(=O)c2ccc(Cl)cc2)n1`, the activation is 5.28% (active). Consider `NC(=O)c1c(NC(=S)NC(=O)c2ccccc2)sc2c1CCCCCC2`, for which the activation is -0.485%. With `CCOC(=O)c1sc(NC(=O)C(C)Sc2nnc(CNC(=O)c3ccc(OC)cc3)n2Cc2ccccc2)c(C(=O)OCC)c1C` (stereo not drawn) the figure was -1.72%; with `COCCNC(=O)CCCNC(=O)Cn1cnc2sc(C)c(C)c2c1=O`, 1.23%; with `COc1ccccc1C1N=C(c2ccc(C)cc2)CC(c2cc(Cl)ccc2O)N1` (stereo not drawn), 1.39%. Turning to `CC(C)NC(=O)CSc1nccn1Cc1ccco1`, the activation is 0.992%.

Take `COc1ccc(OC)c(NC(=O)CSc2nnc3[nH]c(=O)c(C)c(C)n23)c1`: the activation is 5.91% (active). As for `CCN1CCN(C(=O)Cn2nc(Cc3cccnc3)c3ccccc3c2=O)CC1`, the figure is 1.14%. In the case of `O=C(Cc1cccc2ccccc12)Nc1ncn[nH]1`, the activation is 0.255%. As for `CCC(=O)Nc1cc(-c2ccco2)nn1-c1nc(CC)cc(=O)[nH]1`, the figure is -0.772%.

With `Cn1ccc(CC(=O)N2CCOc3ccc(CN4CCCC4)cc3C2)c1`, the activation was -0.228%. Turning to `CCC(CC)C(=O)Nc1ccc(S(=O)(=O)Nc2ncccn2)cc1`, the activation is -0.125%. For `O=C(O)CCC(=O)N1N=C(c2ccc(O)cc2)CC1c1ccc(Br)cc1` (stereo not drawn), the activation is 0.932%.

As for `Cc1ccccc1-n1c(C)cn2c3c(=O)n(CC(N)=O)c(=O)n(C)c3nc12`, the activation was 0.26%. With `CCOc1ccc(/C=C2N=C(/C=C/c3cccc(Cl)c3Cl)OC\2=O)cc1`, the activation was 6.64% (active). With `O=C1COc2cc(S(=O)(=O)CCC(=O)N3CCN(c4ccccc4F)CC3)ccc2N1` the figure was 0.891%.

Values taken from PubChem BioAssay AID1508602 (The Scripps Research Institute Molecular Screening Center, 2020).
